PHOSPHO1 inh: inhibitors of human PHOSPHO1 phosphatase. Q8TCT1. recombinant PHOSPHO1, absorbance phosphatase assay. inhibition, % at 13.3 µM. hit rate 1.1% among 290,000. AID 1565; in the data active means inhibition above about 60%
Cl transport mod: KCC2 (human) Cl- transport modulation | Q9H2X9 | KCC2 cells, thallium flux FluoZin-2 fluorescence | B-score of Tl+ flux slope (higher = more flux/activation; lower = inhibition) at 10 µM | hit rate 2.2% among 190,000;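 active means thallium flux slope and its plate-corrected score both differing from the plate sample mean at a set confidence after two filtering rounds, in either direction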;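 further: slope of fluorescence scaled to starting intensity during 10 to 20 s after thallium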
Target sequence (Q9H2X9 whole entry, looked up): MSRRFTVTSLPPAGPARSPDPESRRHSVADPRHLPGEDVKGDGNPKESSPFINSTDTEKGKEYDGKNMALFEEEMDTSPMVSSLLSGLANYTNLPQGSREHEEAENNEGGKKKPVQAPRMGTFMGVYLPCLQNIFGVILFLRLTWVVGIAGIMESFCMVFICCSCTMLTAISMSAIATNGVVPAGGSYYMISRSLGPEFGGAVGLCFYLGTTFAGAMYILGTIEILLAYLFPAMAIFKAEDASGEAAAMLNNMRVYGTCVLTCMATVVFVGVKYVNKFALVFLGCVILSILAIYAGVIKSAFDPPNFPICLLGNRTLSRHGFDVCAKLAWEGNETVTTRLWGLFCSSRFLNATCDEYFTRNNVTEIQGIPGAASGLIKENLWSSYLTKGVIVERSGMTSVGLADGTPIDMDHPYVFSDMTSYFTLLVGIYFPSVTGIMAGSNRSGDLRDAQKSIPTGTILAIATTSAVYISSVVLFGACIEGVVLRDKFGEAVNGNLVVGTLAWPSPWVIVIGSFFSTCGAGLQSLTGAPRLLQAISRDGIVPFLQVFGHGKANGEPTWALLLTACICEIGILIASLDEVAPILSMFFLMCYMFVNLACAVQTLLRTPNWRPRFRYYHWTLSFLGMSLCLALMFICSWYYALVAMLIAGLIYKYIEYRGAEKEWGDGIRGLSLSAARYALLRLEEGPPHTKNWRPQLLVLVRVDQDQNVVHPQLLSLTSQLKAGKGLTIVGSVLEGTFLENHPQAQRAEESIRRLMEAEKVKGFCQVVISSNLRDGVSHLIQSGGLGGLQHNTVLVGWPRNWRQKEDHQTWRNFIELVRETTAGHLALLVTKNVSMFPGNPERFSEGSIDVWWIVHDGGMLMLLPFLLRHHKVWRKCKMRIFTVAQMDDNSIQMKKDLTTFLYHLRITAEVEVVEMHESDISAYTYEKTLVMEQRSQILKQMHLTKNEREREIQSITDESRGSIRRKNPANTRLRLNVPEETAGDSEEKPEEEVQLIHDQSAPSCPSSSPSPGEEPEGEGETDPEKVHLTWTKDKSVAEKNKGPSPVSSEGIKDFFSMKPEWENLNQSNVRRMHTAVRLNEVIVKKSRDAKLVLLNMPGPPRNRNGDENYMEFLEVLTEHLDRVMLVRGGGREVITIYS
Cardio protect: myocardial damage modulation in H9c2 cells; H9c2 cardiomyocytes, H2O2 injury protection, ATPLite, 2 h; protection from H2O2 cell death, % at 20 µM; hit rate 0.63% among 360,000;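 active means compounds giving at least 50% protection of heart cells from peroxide-induced death in the single-dose screen, raw or plate-pattern-corrected value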;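 further: 0% = DMSO wells with peroxide and 100% = DMSO wells without peroxide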
Calb FLC: C. albicans growth modulation with fluconazole; C. albicans CaCi-2 (fluconazole-resistant clinical isolate) + fluconazole, Alamar Blue growth, 48 h; AID 1979; hit rate 0.57% among 300,000; growth inhibition, % (concentration not given with the values);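 active means growth inhibition above about 58% in most replicates, limit read from the data, passing the limit was not always enough; inconclusive means exactly half the replicates above a set limit; inactive means most replicates below a set limit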;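 further: all wells also contain fluconazole at 8 µg/ml as a sub-toxic cotreatment; 0% = median of DMSO wells and 100% = median of geldanamycin control wells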
Efflux pump inh: inhibitors of Candida antifungal efflux pumps expressed in yeast | S. cerevisiae Candida pump triplex, Nile Red efflux | hit rate 0.44% among 330,000 | inhibition, % at 10 µM;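 active means plate passing quality check with inhibition over a set limit, or well fluorescence over plate mean plus 4 SD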;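 further: Nile Red retained in pooled yeast measured as flow cytometry median fluorescence; 0% = buffer negative control and 100% = Enniatin B positive control; higher means more Nile Red kept so more efflux inhibition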
* hit, by the source's call; ? = inconclusive; nt = no result shown. An excerpt weighted towards active compounds, which were near 3.3% of everything screened.

SMILES | PHOSPHO1 inh | Cl transport mod | Cardio protect | Calb FLC | Efflux pump inh
CCCCCC(=O)N1C[C@@H](O)[C@H](n2cc(COC(=O)c3ccccc3)nn2)C[C@@H]1c1ccc(Cl)cc1 | nt | nt | -16 | nt | nt
O=C(OCc1csc(-c2ccccc2)n1)c1cccs1 | 63* | nt | -34 | 4 | 0
CC/C(=N\NC(=S)Nc1ccc(OC)cc1)c1ccc(OC(F)F)cc1 | -10 | 8.7* | -6 | 3 | 0
CC(=O)c1ccccc1OCCCN1CCCCC1 | 21 | nt | 53* | 2 | 0
Cc1nc2ccccc2c2oc(C(=O)Nc3ccc(C(C)C)cc3)cc12 | -7 | 1 | 26 | -7 | 0
NNC(=O)CSc1cccc2cccnc12 | 21 | 0 | 4 | -3 | 0
O=C(NCc1cccs1)c1ccc(CS(=O)(=O)c2ccc(Cl)cc2)o1 | 14 | nt | 3 | 4 | 0
COc1ccc(Oc2c(C)oc3c(CN4CCOCC4)c(O)ccc3c2=O)cc1 | 60* | 0.24 | 6 | -1 | 0
Cc1nc(SCC(=O)NCc2ccco2)c2c(C)c(C)sc2n1 | -3 | -0.71 | 13 | 0 | 0
Cc1ccc(-c2nnc(Nc3ccc(CC(N)=O)cc3)c3ccccc23)cc1S(N)(=O)=O | 42 | nt | 0 | -2 | 1.7*
C[n+]1ccccc1N1CCN(c2ccccc2Cl)CC1 | 30 | 0.89 | -4 | 2 | 0
Cc1[nH]n(C(C)(C)C)c(=O)c1Sc1ccc(Cl)cc1 | 74* | 0.067 | -4 | 29 | 0
Cc1cccc(N2C(=O)N3[C@H]4c5ccccc5OC[C@@H]4[C@@H](c4ccccc4)[C@@]3(C)C2=O)c1 | nt | nt | -4 | nt | 0
Nc1c(N(CCC2=CCCCC2)C(=O)Cc2ccccc2F)c(=O)[nH]c(=O)n1Cc1ccccc1 | nt | nt | -2 | nt | 0
Cc1ccc(Cn2c(SCC(=O)N/N=C/c3ccc(C)o3)nc3ccccc32)cc1 | 91* | -0.3 | -17 | 2 | 0
Cc1n[nH]c(=S)c2nn(-c3ccccc3F)c(C)c12 | 65* | -0.8 | -2 | -8 | nt
COc1ccc(CCNc2ncnc3sc(C)cc23)cc1OC | -26 | nt | -17 | 107* | 0
Clc1ccc(C[n+]2cc(-c3ccccc3)n3c2CCCCC3)c(Cl)c1 | 60* | -0.93 | -25 | ? | 0
COc1ccc(-c2nnc(NC(=O)c3ccc(S(=O)(=O)N4CCc5ccccc5C4)cc3)o2)cc1 | 8 | nt | 40 | 97* | 0
CCOc1ccc(NC(=O)N(Cc2ccc(C)cc2)Cc2ccccn2)cc1 | 38 | nt | -3 | -1 | 0
O=C(Nc1ccc(Nc2ccccc2)cc1)c1ccccc1F | 14 | nt | -13 | -4 | 0
CCOC(=O)C1(Cc2cccc(OC)c2)CCCN(C(=O)c2cc(C)on2)C1 (configuration not stated) | 68* | nt | 3 | -4 | 0
O=C(CSc1nc2ccccc2c(=O)[nH]1)c1ccccc1 | 6 | -1 | 51* | 43 | 0
CC(=O)Nc1cc(-c2cccc(C(=O)N(C)C)c2)cn2c(-c3cccc(C(=O)N(C)C)c3)cnc12 | nt | nt | 21 | nt | nt
COCCN1Cc2cccc(C(=O)Nc3ccc(-c4nc5ccccc5[nH]4)cc3)c2C1=O | -7 | 0.07 | 0 | 2 | 0
SMILES | PHOSPHO1 inh | Cl transport mod | Cardio protect | Calb FLC | Efflux pump inh
Cc1ccc(-n2c(SCC(=O)N3CCCC3)nc3c(c2=O)SCC3)cc1 | -11 | -0.97 | nt | -6 | 0
c1ccc(Cn2nnnc2C(c2cccnc2)N2CCN(C3CCCCC3)CC2)cc1 (configuration not stated) | 1 | nt | 79* | 0 | 0
CCn1c(COc2ccc(Cl)cc2)nnc1SCC(=O)Nc1ccc2c(c1)OCO2 | 60* | nt | -11 | -11 | 0
CC(C)(Cc1ccccc1)/[N+]([O-])=C\c1ccccc1 | nt | nt | -1 | 1 | 0
COc1ccc(N2Cc3ccc(C(=O)N/N=C\c4ccc(O)cc4O)cc3C2)cc1 | -24 | nt | nt | 93* | 0
CC(C)c1ccc(S(=O)(=O)N2CCN(CC(=O)c3ccc(O)c(O)c3)CC2)cc1 | 15 | nt | 56* | -4 | 0
Cc1c(NC(=O)CSc2nnc3c4ccccc4n(CCc4ccccc4)c3n2)c(=O)n(-c2ccccc2)n1C | 64* | -0.33 | 5 | 19 | 0
O=C(C[n+]1ccccc1)N/N=C/c1cccs1 | -51 | 0.84 | 1 | 95* | 0
C/C(=N\NC(=O)c1ccc(Cl)cc1)c1ccccn1 | 24 | nt | 3 | 16 | 0
O=S(=O)(Nc1cccc(-c2cn3c(n2)SCC3)c1)c1ccccc1 | -12 | nt | 4 | -1 | 0
Cc1ccsc1C1Nc2ccccc2C(=O)N1O (configuration not stated) | -5 | -0.77 | 0 | -16 | 0
CCN1C(=O)/C(=C/c2nc3ccccc3c(=O)[nH]2)c2ccccc21 | -7 | 0.12 | 78* | nt | 0
COc1ccccc1C(=O)NC(CCSC)C(=O)Nc1ccc(C)c(S(=O)(=O)N2CCOCC2)c1 (configuration not stated) | nt | nt | 1 | nt | 0
CC(=O)OCc1nc2sc(C)c(C)c2c(=O)[nH]1 | -7 | 0.25 | 51* | -5 | 0
CC(C)(C)c1ccc(C(=O)NNc2cc(Cl)cc(Cl)c2)cc1 | 8 | -1.5 | -2 | -21 | 0
O=C(NC1CCCCC1)C(c1ccc2ncccc2c1)N(Cc1cccs1)C(=O)c1cccs1 (configuration not stated) | 37 | -0.92 | 51* | 1 | 0
O=C(NCc1cccc(Br)c1)C1CC(c2ccc(C(F)(F)F)cc2)=NO1 (configuration not stated) | nt | nt | -22 | 8 | nt
Cc1ccc(C2CC2c2n[nH]c(=S)n2-c2ccc(Cl)cc2)cc1 (configuration not stated) | 74* | 0.15 | 2 | 21 | 0
O=C(COC(=O)/C=C/c1cccc([N+](=O)[O-])c1)Nc1ccc(Cl)cn1 | nt | nt | -3 | nt | 0
Cc1ccc(S(=O)(=O)N2CCN(C(=O)c3ccc(Br)o3)CC2)c(C)c1 | 32 | nt | 0 | 19 | 0
CC12CC3CC(C)(C1)CC(C(=O)N1CCCC1)(C3)C2 | 59 | nt | 13 | -10 | 0
CN(C(=O)c1cccc(NC(=O)Cc2ccc(NC(=O)C3CCCN(C(=O)C4CCC4)C3)cc2)c1)C1CCCC1 (configuration not stated) | nt | nt | -4 | nt | nt
COc1cc(C(Nc2ccccn2)c2ccc3ccc(C)nc3c2O)cc(OC)c1O (configuration not stated) | 73* | -1.3 | -1 | 113* | 0
Cn1c(=O)[nH]c(=O)c2c1nc(N1CCCCC1)n2C/C=N/Nc1ccc(C(=O)O)cc1 | 64* | 1.6 | 16 | 4 | 0
CC(=O)N1CCN(C(=O)c2cc(C)nc3ccccc23)CC1 | 60* | 0.45 | 5 | -2 | 0
SMILES | PHOSPHO1 inh | Cl transport mod | Cardio protect | Calb FLC | Efflux pump inh
CC(/C=C/c1ccco1)=N\NC(=O)CNc1ccc2ccccc2c1 | 20 | 1 | -13 | 116* | 0
N#CCCN(C(=O)CSc1n[nH]c(=O)[nH]c1=O)c1ccccc1 | nt | nt | 4 | nt | 0
CCOC(=O)c1ccc(NC(=O)N2CCN(Cc3cccc(F)c3)CC2)cc1 | -14 | -3* | -4 | 0 | 0
CC#CC(=O)NCC1(N(C)Cc2ccccc2)Cc2ccccc2C1 | nt | nt | 4 | 1 | 0
Nc1ccc(Oc2cccc(Oc3ccc(N)cc3)c2)cc1 | -8 | -0.076 | -2 | 116* | 0
CN1CCN(S(=O)(=O)c2ccc(Br)c3ccccc23)CC1 | 40 | nt | -8 | 0 | 0
O=c1[nH]c(CN2CCCCC2)nc2c1C1(CCCCC1)Cc1ccccc1-2 | -3 | -0.77 | 11 | 3 | 0

From PubChem
